Some test systems named below: NCI-H23 lung; NCI-H226 lung; NCI-H322M lung; HOP-62 NSCLC; NCI-H460 lung; HOP-92 NSCLC; A549/ATCC NSCLC; 786-0 renal; COLO 205 colon; DU-145 prostate; K-562 leukemia; MDA-MB-231 breast; RXF 393 renal; SF-268 CNS; SF-295 CNS; SF-539 CNS; UACC-257 melanoma; M14 melanoma; MALME-3M melanoma.
Assay in all cases: NCI-60 one-dose screen, 48 h (100 = growth as untreated, 0 = no growth, -100 = all killed)
What all share (details): 10 µM unless noted

Among the data in PubChem BioAssay (NCI) are growth values, retold here.

Compounds without any hit were thinned out: in the full panel of roughly 83,000, 20% have a hit.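 For each line, cells grew in 96-well plates with the test compound present at a single concentration for 48 hours.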 Unmarked numbers belong to inactive results. Calls of active or inactive are those of the source. How the source made its calls: active means growth percent below 10; inactive means the rest.

Take `CCC(=O)Nc1cc2c(cc1Cl)-c1ccccc1C2`: the growth in the experiment on NCI-H23 lung was 89.1%; in the experiment on NCI-H226 lung, 81.7%; with NCI-H322M lung, 106%; with HOP-62 NSCLC, 97.6%; with NCI-H460 lung it was 98.2%; with HOP-92 NSCLC, 76.9%. In addition, the growth in the experiment with A549/ATCC NSCLC was 94.2%; in the experiment with 786-0 renal, 91.5%; with COLO 205 colon it was 99.4%; in the experiment on DU-145 prostate, 109%; with K-562 leukemia, 104%; in the experiment with MDA-MB-231 breast, 74.5%. Besides, the growth is 102% in the experiment on RXF 393 renal; 84.3% in the experiment on SF-268 CNS; 121% in the experiment with SF-295 CNS; 94.3% with SF-539 CNS; 96.6% in the experiment with UACC-257 melanoma; 102% with M14 melanoma.

For `O=C1OC2(c3ccccc31)c1ccccc1-c1ccccc12`, the growth is 89.6% with NCI-H23 lung; 95.8% in the experiment with NCI-H226 lung; 103% with NCI-H322M lung; 93.8% in the experiment with HOP-62 NSCLC; 106% with NCI-H460 lung; 96.9% in the experiment on HOP-92 NSCLC. Besides, the growth was 72.4% with A549/ATCC NSCLC; 86.2% with 786-0 renal; 81.7% in the experiment on COLO 205 colon; 114% with DU-145 prostate; 36.5% in the experiment on K-562 leukemia; 68.3% in the experiment with MDA-MB-231 breast. Also, the growth in the experiment with RXF 393 renal is 96.8%; in the experiment with SF-268 CNS, 86.8%; in the experiment with SF-295 CNS, 75.4%; in the experiment with SF-539 CNS it was 99.2%; in the experiment on UACC-257 melanoma, 88.7%; in the experiment on M14 melanoma, 50.7%.

Turning to `FC(F)(F)c1ccc(-c2cnc(-c3nn[nH]n3)nc2NC2CCCCCC2)cc1`, the growth with NCI-H23 lung is 66% [50 µM]; in the experiment with NCI-H226 lung, 70.9% [50 µM]; with NCI-H322M lung, 51.1% [50 µM]; in the experiment on HOP-62 NSCLC it was 63.7% [50 µM]; in the experiment with NCI-H460 lung, 34.6% [50 µM]; with HOP-92 NSCLC, -8.27% [50 µM] (active). Further, the growth is 81.1% [50 µM] with A549/ATCC NSCLC; 49.8% [50 µM] in the experiment on 786-0 renal; 95% [50 µM] with COLO 205 colon; 64% [50 µM] in the experiment with DU-145 prostate; 20% [50 µM] with K-562 leukemia; 69.5% [50 µM] with MALME-3M melanoma. The growth with MDA-MB-231 breast was 64.1% [50 µM]; in the experiment with RXF 393 renal it was 88.7% [50 µM]; with SF-268 CNS, 47.8% [50 µM]; in the experiment with SF-539 CNS, 64% [50 µM]; with UACC-257 melanoma, 81.6% [50 µM]; with M14 melanoma, 53.2% [50 µM].

In the case of `CCN(CC)c1ccc(C(=C2C=CC(=[N+](CC)Cc3cccc(S(=O)(=O)O)c3)C=C2)c2ccc(N(CC)Cc3cccc(S(=O)(=O)O)c3)cc2)cc1`, the growth was 45.2% in the experiment with NCI-H23 lung; 71.3% in the experiment on NCI-H226 lung; 58.3% in the experiment with NCI-H322M lung; 1.01% (active) in the experiment with HOP-62 NSCLC; 49.1% in the experiment with NCI-H460 lung; 66.3% in the experiment on HOP-92 NSCLC. Also, the growth in the experiment with A549/ATCC NSCLC is -4.01% (active); in the experiment on 786-0 renal, 55.9%; with COLO 205 colon, 14%; in the experiment on DU-145 prostate it was 37.2%; in the experiment with K-562 leukemia, 7.9% (active); in the experiment with MALME-3M melanoma it was 59.4%. Also, the growth was 62.3% in the experiment on MDA-MB-231 breast; 34.5% with SF-268 CNS; 15.5% with SF-295 CNS; 62.1% with SF-539 CNS; 19.5% in the experiment on M14 melanoma.

As for `COc1ccc(N2CCN(CC(=O)N3CCN(c4nnc(-c5ccc(Cl)cc5)c(-c5ccc(Cl)cc5)n4)CC3)CC2)cc1`, the growth is 81.7% with NCI-H23 lung; 57.9% in the experiment with NCI-H226 lung; 69.3% in the experiment with NCI-H322M lung; 93.3% with HOP-62 NSCLC; 52.4% in the experiment on NCI-H460 lung; 50.3% in the experiment on HOP-92 NSCLC. Moreover, the growth with A549/ATCC NSCLC was -8.6% (active); in the experiment with 786-0 renal, 60.4%; in the experiment with COLO 205 colon, 86%; with DU-145 prostate, 70.6%; in the experiment on K-562 leukemia, 22.3%; in the experiment on MALME-3M melanoma, 81.7%. Moreover, the growth in the experiment on MDA-MB-231 breast is 84.1%; in the experiment on SF-268 CNS it was 69.8%; with SF-295 CNS, 53.9%; with SF-539 CNS, 30.7%; in the experiment with M14 melanoma, 59.8%.

Take `COc1cc(-c2n[nH]nc2-c2ccccn2)cc(OC)c1OC`: the growth with NCI-H23 lung was 98.2%; in the experiment on NCI-H226 lung it was 90.3%; in the experiment on NCI-H322M lung it was 95.8%; in the experiment on HOP-62 NSCLC it was 97.5%; in the experiment with NCI-H460 lung it was 104%; in the experiment on HOP-92 NSCLC, 86.3%. For the same molecule, the growth was 65.6% in the experiment with A549/ATCC NSCLC; 96.4% in the experiment on 786-0 renal; 119% in the experiment with COLO 205 colon; 112% with DU-145 prostate; 90.6% in the experiment on K-562 leukemia; 90.5% in the experiment on MALME-3M melanoma. The growth was 98.3% with MDA-MB-231 breast; 114% with SF-268 CNS; 115% in the experiment on SF-295 CNS; 104% in the experiment on SF-539 CNS; 113% in the experiment with M14 melanoma.

Turning to `CCOc1cc(CCNS(=O)(=O)c2ccc(C)cc2)c(C(C)=O)cc1OCC`, the growth in the experiment on NCI-H23 lung was 89.3% [100 µM]; in the experiment with NCI-H226 lung, 81% [100 µM]; in the experiment with NCI-H322M lung it was 108% [100 µM]; in the experiment on HOP-62 NSCLC, 96.6% [100 µM]; with NCI-H460 lung, 76.9% [100 µM]; in the experiment with HOP-92 NSCLC, -5.84% [100 µM] (active). Moreover, the growth in the experiment on A549/ATCC NSCLC was 74.8% [100 µM]; in the experiment with 786-0 renal, 74.9% [100 µM]; with COLO 205 colon, 95.9% [100 µM]; with DU-145 prostate, 76.1% [100 µM]; in the experiment on K-562 leukemia, 41.3% [100 µM]; with MALME-3M melanoma it was 98.3% [100 µM]. Moreover, the growth was 78.5% [100 µM] in the experiment on MDA-MB-231 breast; 87% [100 µM] in the experiment with RXF 393 renal; 79.9% [100 µM] in the experiment with SF-268 CNS; 101% [100 µM] in the experiment with SF-539 CNS; 77.8% [100 µM] in the experiment on UACC-257 melanoma; 79.9% [100 µM] in the experiment on M14 melanoma.

As for `CCCCCc1c(C)[nH]c(/C=C2\N=C(c3ccc[nH]3)C=C2OCc2ccccc2)c1C`, the growth in the experiment with NCI-H23 lung was -67.3% [100 µM] (active); with NCI-H226 lung it was -42.5% [100 µM] (active); with NCI-H322M lung, -94.6% [100 µM] (active); in the experiment with HOP-62 NSCLC, -91.9% [100 µM] (active); in the experiment on NCI-H460 lung, -40.4% [100 µM] (active); with HOP-92 NSCLC it was -77.6% [100 µM] (active). In addition, the growth with A549/ATCC NSCLC is -70% [100 µM] (active); with 786-0 renal, -75.7% [100 µM] (active); in the experiment with COLO 205 colon, -84% [100 µM] (active); with DU-145 prostate, -100% [100 µM] (active); in the experiment with K-562 leukemia, -26.2% [100 µM] (active); in the experiment on MALME-3M melanoma, -86.9% [100 µM] (active). Besides, the growth in the experiment with MDA-MB-231 breast is -86.4% [100 µM] (active); with RXF 393 renal, -48.8% [100 µM] (active); in the experiment on SF-268 CNS it was -70.9% [100 µM] (active); in the experiment on SF-539 CNS, -69.8% [100 µM] (active); with UACC-257 melanoma, -87.7% [100 µM] (active); in the experiment on M14 melanoma, -81.4% [100 µM] (active).

For the molecule `Cc1nn2c(/C=C3/C(=O)Nc4cc(Cl)ccc43)c(-c3ccccc3)nc2s1`, the growth in the experiment with NCI-H23 lung was 34.9%; in the experiment with NCI-H226 lung it was 95.2%; in the experiment on NCI-H322M lung, 31%; with HOP-62 NSCLC it was 20.4%; in the experiment on NCI-H460 lung, 13.6%; in the experiment with HOP-92 NSCLC, -27.8% (active). Further, the growth was -28.7% (active) in the experiment on A549/ATCC NSCLC; -74.8% (active) in the experiment on 786-0 renal; 21.8% in the experiment with COLO 205 colon; 33.4% in the experiment on DU-145 prostate; 23.5% with K-562 leukemia; -64.6% (active) with MALME-3M melanoma. Besides, the growth in the experiment on MDA-MB-231 breast was 8.57% (active); in the experiment with RXF 393 renal, -18% (active); in the experiment on SF-268 CNS it was 50.1%; in the experiment on SF-539 CNS it was -41.4% (active); in the experiment on UACC-257 melanoma, -29% (active); with M14 melanoma it was 22.2%.
